Laboratory results published in PubChem BioAssay (NCI).
The panel holds about 83,000 compounds, 20% with a hit somewhere; the sample as a whole holds those more often.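 Cell lines were cultured in 96-well plates, exposed to a single compound concentration, and assessed for percent growth 48 hours later.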 Unmarked numbers belong to inactive results. Active and inactive are the calls of the source. How the source made its calls: active means growth percent below 10; inactive means the rest.

Experiments:
Assay in all cases: NCI-60 one-dose screen, 48 h (100 = growth as untreated, 0 = no growth, -100 = all killed)
Conditions in all cases: 10 µM unless noted
T-47D breast = system: T-47D breast
BT-549 breast = system: BT-549 breast
MDA-MB-435 melanoma = system: MDA-MB-435 melanoma
SW-620 colon = system: SW-620 colon
MCF7 breast = system: MCF7 breast
HCT-116 colon = system: HCT-116 colon
HCC-2998 colon = system: HCC-2998 colon
KM12 colon = system: KM12 colon
MDA-MB-468 breast = system: MDA-MB-468 breast

Compound	growth (T-47D breast)	growth (BT-549 breast)	growth (MDA-MB-435 melanoma)	growth (SW-620 colon)	growth (MCF7 breast)	growth (HCT-116 colon)	growth (HCC-2998 colon)	growth (KM12 colon)	growth (MDA-MB-468 breast)
CN1CCN(c2ccc3c4c(cccc24)C(=O)N(c2cccc(-c4nn(-c5ccccc5)cc4-c4nc5ccccc5s4)c2)C3=O)CC1	109%	97.1%	95.1%	93%	5.13% (active)	79%	79.2%	73.5%	94.1%
COc1ccccc1Nc1nnc(-c2c[nH]c3ccccc23)o1	16.6%	39.7%	-40.8% (active)	40.9%	10.6%	12.5%	7.55% (active)	2.26% (active)	-25.4% (active)
COC(=O)c1cc(C(=O)C(Br)Br)n2c1ccc1c3ccccc3ccc12	1.99% (active)		79%	45.2%	5.77% (active)	49.6%	43.5%	39.7%	-8.15% (active)
Oc1ccc(Cl)c(Nc2ncnc3c2cnn3CC(Cl)c2ccc(Br)cc2)c1 (centres undefined)	32.9%		57.7%	67.1%	49.7%	40.8%	98.3%	85.9%	26.2%
O=C(CSc1nc2sc3c(c2c(=O)n1-c1ccc(Cl)cc1)CCCC3)NNC(=O)c1ccc(F)cc1	74%	67.3%	98.2%	91%	61.9%	78.3%	113%	101%	95%
NC(=Nc1ccc(OCCCCCCCCn2cnnn2)cc1)c1ccccc1	45.6%	18.9%		22.5%	13.4%	15.2%	17.1%	10.5%	20.9%
CCN1C(=O)N(CC)C2NNC(Sc3c(C(=O)O)c4ccccc4n(CC(C)C)c3=O)=NC21 (centres undefined)	72.5%		-51% (active)	30.5%	8.53% (active)	9.94% (active)	18.7%	21.4%	7.22% (active)
O=C(N/N=C/c1ccc(Cl)cc1)c1ccc(OCc2nc3ccc(Cl)cc3[nH]2)cc1	-19.6% (active)		-15.7% (active)	-40.3% (active)	-21.7% (active)	22.7%	18.2%	52.9%	52.4%
COC(=O)c1c(C(=O)OC)c2ccc3c4ccccc4ccc3n2c1C(=O)C(C)Br (centres undefined)	36.5%		10.3%	9.86% (active)	6.04% (active)	14%	67.9%	91.5%	50.7%
ClC(Cn1ncc2c(Nc3cccc(Br)c3)nc(SCCN3CCOCC3)nc21)c1ccc(Br)cc1 (centres undefined)	-2.99% (active)		-4.97% (active)	-32.1% (active)	-5.44% (active)	6.22% (active)	3.46% (active)	-20% (active)	-18% (active)
Clc1ccc(CNc2nc(SCCN3CCOCC3)nc3c2cnn3CC(Cl)c2ccc(Br)cc2)cc1 (centres undefined)	22.4%		27.6%	19.2%	10.1%	22.7%	30.9%	28%	39.9%
Nc1nnc(CS(=O)(=O)c2ccccc2)s1	102%		113%	108%	101%	107%	103%	101%	111%
COc1ccc2[nH]cc(-c3cc(N)n4nc(-c5c[nH]c6ccccc56)cc4n3)c2c1	-21.8% (active)		-79% (active)	-70.4% (active)	-81.6% (active)	-82.1% (active)	-76.2% (active)	-48.8% (active)	-67.8% (active)
Fc1ccc(F)c(CNc2nc(SCCN3CCOCC3)nc3c2cnn3CC(Cl)c2ccc(Br)cc2)c1 (centres undefined)	10.8%		-13.3% (active)	-3.05% (active)	2.55% (active)	16.8%	24.7%	4.2% (active)	-22.9% (active)
Fc1ccccc1CNc1nc(SCCN2CCOCC2)nc2c1cnn2CC(Cl)c1ccc(Br)cc1 (centres undefined)	14.2%		29.6%	-51% (active)	21.3%	26.1%	21.4%	8.13% (active)	22.1%
Nc1cc(-c2c[nH]c3ccc(F)cc23)nc2cc(-c3c[nH]c4ccccc34)nn12	18.3%		4.81% (active)	-66.1% (active)	-22.9% (active)	-41.8% (active)	-59.2% (active)	-54.1% (active)	-18.9% (active)
COc1ccc(/C=C/C(=O)c2ccc(S(=O)(=O)NCCNc3nc(N(C)C)nc(N4CCOCC4)n3)cc2)cc1	83.5%	105%	81.8%	68.7%	11.8%	-9.23% (active)	116%	64.8%	76.3%
CC(C)(C)C(=O)C1CC(C#N)=C2C=Cc3c(ccc4ccccc34)N21 (centres undefined)	72.8%		97.9%	102%	63%	93.1%	99.7%	97%	
COc1cccc(C(N)=Nc2ccc(OCCCCCCCCn3cncn3)cc2)c1	52%			21.2%	18.3%	12.5%	23.4%		
Oc1ccc(F)c(Nc2nc(SCCN3CCOCC3)nc3c2cnn3CC(Cl)c2ccc(Br)cc2)c1 (centres undefined)	-6.68% (active)		17.8%	29.3%	7.39% (active)	14.9%	15.8%	11%	-20.5% (active)

Compound	growth (T-47D breast)	growth (BT-549 breast)	growth (MDA-MB-435 melanoma)	growth (SW-620 colon)	growth (MCF7 breast)	growth (HCT-116 colon)	growth (HCC-2998 colon)	growth (KM12 colon)	growth (MDA-MB-468 breast)
Cc1cc(N=C(N)c2ccccc2)ccc1OCCCCCCCCn1ccnc1	26.4%			20%	-4.6% (active)	11.4%	-32.6% (active)		2.88% (active)
O=C(OCCOCCO)N(c1cccc(Br)c1)c1nc(SCCN2CCOCC2)nc2c1cnn2CC(Cl)c1ccc(Br)cc1 (centres undefined)	13.6%		9.72% (active)	17.8%	4.77% (active)	10.8%	12%	-8.97% (active)	
O=C(Nc1ccc(Br)cc1)Nc1ccc(-c2ccc3c(c2)NC(=O)/C3=C\c2ccc[nH]2)cc1	12.1%	17.2%	39.7%	21%	8.33% (active)	35%	38.8%	-22.6% (active)	-5% (active)
O=C1Nc2cc(-c3ccc(NS(=O)(=O)c4ccc(F)c(Cl)c4)cc3)ccc2/C1=C/c1ccc[nH]1	14.7%	19.7%	55.1%	33.9%		12%	17.1%	13.6%	
Nc1cc(-c2c[nH]c3ccc(Cl)cc23)nc2cc(-c3c[nH]c4ccccc34)nn12	-5.16% (active)		-51% (active)	-79.6% (active)	-68.3% (active)	-83.9% (active)	-81.2% (active)	-70.5% (active)	-72.3% (active)
COc1ccc2[nH]cc(-c3cc4nc(-c5cn(C)c6ncc(Br)cc56)cc(N)n4n3)c2c1	-62.7% (active)	-57.3% (active)	-61.6% (active)	-74.4% (active)	-59.7% (active)	-95.9% (active)	-95% (active)	-49.8% (active)	-83.1% (active)
O=C1Nc2ccc(F)cc2/C1=C/C(=O)c1cc2ccccc2oc1=O	93.4%	116%	103%	20.9%	69.4%	88.7%	121%	101%	22.3%
Nc1nc2cc(-c3ccc4ncnc(NCc5ccccc5)c4c3)ccc2o1	-53.6% (active)	-10.8% (active)	16.7%	24.1%	-25.6% (active)	-20% (active)	40.3%	25.4%	-47.5% (active)
NS(=O)(=O)c1cccc(Nc2nc(SCC(=O)c3ccc(F)cc3)nc3ccccc23)c1	-7.28% (active)	-5.16% (active)	-18% (active)	27.4%	2.1% (active)	5.03% (active)	16%	-1.98% (active)	-9.09% (active)
COC(=O)c1cc(C(=O)CBr)n2c1ccc1c3ccccc3ccc12	57.7%		74.9%	55.4%	6.75% (active)	35.6%	62.5%	84%	48.8%
COc1ccc(N=Nc2c(N)nn3c(-c4cc5ccccc5oc4=O)ccnc23)cc1	53.2%	29.5%	75.5%	31.3%	29%	37.9%	38.1%	51.1%	24.7%
Cn1cc(-c2cc3nc(-c4c[nH]c5ccccc45)cc(N)n3n2)c2ccccc21	-69.4% (active)		-81.8% (active)	-77.1% (active)	-67.4% (active)	-74.2% (active)	-78.2% (active)	-33.9% (active)	-53.9% (active)
Oc1ccc(Cl)c(Nc2nc(SCCN3CCOCC3)nc3c2cnn3CC(Cl)c2ccc(Br)cc2)c1 (centres undefined)	0% (active)		12%	30.4%	5.55% (active)	13.8%	9.56% (active)	17.1%	-26.7% (active)
CC1=C(C(=O)OCc2ccccc2)C(c2ccc(N(C)C)cc2)n2c(nc3ccccc32)N1 (centres undefined)	84.6%	82.8%	29.4%	103%	65.2%	87.7%	90.8%	73.4%	69.8%
Cc1ccc(O)cc1Nc1nc(SCCN2CCOCC2)nc2c1cnn2CC(Cl)c1ccc(Br)cc1 (centres undefined)	-2.49% (active)		12.6%	32.9%	5.88% (active)	2.84% (active)	1.63% (active)	17%	-55.7% (active)
CCN1C(=O)N(CC)C2NNC(Sc3c(C(=O)O)c4ccccc4n(CCC(C)C)c3=O)=NC21 (centres undefined)	73.5%		-53.6% (active)	28.4%	9.16% (active)	3.95% (active)	3.88% (active)	21.3%	7.98% (active)
COc1ccc2c(c1)c(-c1cc(N)n3nc(-c4c[nH]c5ccccc45)cc3n1)cn2C	-63.5% (active)		-74% (active)	-89.5% (active)	-72% (active)	-85.9% (active)	-80.6% (active)	-74.8% (active)	-73.8% (active)
CCC1(OC(=O)c2ccccc2SSCCOC(=O)CCCCC2SCC3NC(=O)NC32)C(=O)OCc2c1cc1n(c2=O)Cc2cc3ccccc3nc2-1 (centres undefined)	33.7%	49.4%	70.1%	51.5%	26.5%	53.8%	78.7%	79%	-12.1% (active)
Fc1cccc(CNc2nc(SCCN3CCOCC3)nc3c2cnn3CC(Cl)c2ccc(Br)cc2)c1 (centres undefined)	1.04% (active)		10.6%	-38.2% (active)	7.42% (active)	18.4%	12.2%	8.48% (active)	3.38% (active)
COc1cc(NC(=O)C(C)C)ccc1C(=O)NC(=S)Nc1ccc(S(N)(=O)=O)cc1	99.5%		106%	107%	101%	106%	116%	100%	123%
